In the library only some 3.2% were active in any assay of this set; here they are far more common.
CBFb RUNX1 block: CBF-beta/RUNX1 interaction disruption | AlphaScreen CBFb-His/RUNX1-biotin binding, biochemical | Q01196+Q13951 | AID 1477 | 230,000 tested, under 10 active | Potency, µM (top dose mostly 59.8 µM), for inactives: top-dose activity, negative = inhibition, usual class: inhibitors; further: % of control where 0% means no effect
Target sequence (Q01196 whole entry, looked up): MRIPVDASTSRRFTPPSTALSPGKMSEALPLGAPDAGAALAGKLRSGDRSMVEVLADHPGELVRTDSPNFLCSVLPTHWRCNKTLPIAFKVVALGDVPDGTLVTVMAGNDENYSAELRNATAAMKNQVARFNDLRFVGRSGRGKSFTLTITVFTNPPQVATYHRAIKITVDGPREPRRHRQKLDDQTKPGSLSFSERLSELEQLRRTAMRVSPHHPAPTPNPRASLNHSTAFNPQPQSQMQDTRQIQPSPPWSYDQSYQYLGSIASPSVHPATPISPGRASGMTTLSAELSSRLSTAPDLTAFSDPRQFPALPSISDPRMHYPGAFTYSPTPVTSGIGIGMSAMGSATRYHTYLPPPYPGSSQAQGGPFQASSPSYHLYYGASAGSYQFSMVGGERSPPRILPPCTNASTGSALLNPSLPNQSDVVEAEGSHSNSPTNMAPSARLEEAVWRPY
Target sequence (Q13951 whole entry, looked up): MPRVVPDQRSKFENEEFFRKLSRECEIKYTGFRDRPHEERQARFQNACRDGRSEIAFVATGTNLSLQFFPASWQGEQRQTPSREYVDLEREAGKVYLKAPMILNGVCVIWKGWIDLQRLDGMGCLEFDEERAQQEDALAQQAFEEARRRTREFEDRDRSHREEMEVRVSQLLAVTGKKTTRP
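Read-out: AlphaScreen. Format: His-CBF-beta with biotinylated RUNX1 (30 nM each) preincubated 20 min, compound 15 min, Ni-chelate plus streptavidin beads 90 min; room temperature throughout.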
JMJD2E inh: inhibitors of human JMJD2E histone demethylase | B2RXH2 | JMJD2E catalytic domain, FDH-coupled NADH fluorescence (FDH is formaldehyde dehydrogenase) | Potency, µM (highest dose often 57.1 µM), for the others: at the top dose activity change, negative = inhibition, usual class: inhibitors | 1.6% of 230,000 active | AID 2147; active means well fitted inhibition curve with a large enough effect, not every such curve was filed as active; inconclusive means small, poorly fitted or top-dose-only effect, or another doubt; inactive means no such curve, though single readings can be large or run the other way;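 further: potency means the concentration at half of the fitted maximal effect; 0% = wells with enzyme and -100% = buffer wells without enzyme; nearly all actives have a fitted effect of over 50% in size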
Tau fibril ThT: inhibitors of human tau fibril formation, thioflavin T binding | P10636 | recombinant tau K18 P301L, heparin-induced fibrillization, ThT fluorescence | Potency, µM (highest dose often 57.4 µM), without a hit: at the top dose activity, negative = inhibition, most hits filed as inhibitors | 2.1% of 270,000 active | AID 1460; further: potency means the concentration at half of the fitted maximal effect; on the % scale 0 is the no-effect control and ±100 the full control effect; nearly all actives have a fitted effect of over 55% in size
Target sequence (P10636 561-689 P618L limits assumed): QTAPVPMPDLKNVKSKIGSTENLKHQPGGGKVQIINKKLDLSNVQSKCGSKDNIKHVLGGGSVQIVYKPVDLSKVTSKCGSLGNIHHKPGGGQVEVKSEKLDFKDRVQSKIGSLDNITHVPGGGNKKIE
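Heparin-induced fibrillization of the P301L-mutant K18 repeat-domain fragment of human tau was followed by ThT binding in quantitative high-throughput format.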
Tau FP inhib: inhibitors of human tau fibril formation; K18 P301L tau heparin fibrillization, Alexa594 FP, 6 h; 0.39% of 280,000 active; AID 1468; Potency, µM (highest dose often 57.7 µM), for the others: top-dose activity, negative = inhibition, hits mostly inhibitors; further: potency means the concentration at half of the fitted maximal effect; on the % scale 0 is the no-effect control and ±100 the full control effect; nearly all actives have a fitted effect of over 55% in size
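Steps: dispense K18 P301L tau (15 uM plus 0.24 uM Alexa 594 tracer, final) in pH 7 sodium acetate; add compound; add heparin (20 uM final); incubate 6 hr, 37 C; add ThT (30 uM final); after 1 hr ambient, read FP.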
Lamin A splicing: LMNA splicing modulation; HeLa LMNA splicing GFP/RFP minigene ratio, 48 h; Potency, µM (highest dose often 46.1 µM), for the others: top-dose ratio change, negative = inhibition, hits mostly inhibitors; 0.01% of 200,000 active; AID 1487; active means well fitted inhibition curve with a large enough effect in the signal ratio, with a control signal flat, not every such curve was filed as active; inconclusive means small, poorly fitted or top-dose-only effect, or effect the other way, or a change in a side signal; the % refers to the signal ratio; further: potency means the concentration at half of the fitted maximal effect; on the % scale 0 is the no-effect control and ±100 the full control effect
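S3 HeLa stable clones carrying a lamin A-EGFP splicing minigene plus DsRed2 were seeded at 600 cells/well in Opti-MEM with 2% FBS, pin-dosed and incubated 48 h at 37°C. Acumen cytometry (488 nm) gave the GFP/RFP total-intensity ratio.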
Tau fluor cs: counter-screen for tau fibril formation inhibitors; tau K18 P301L Alexa594 fluorescence, heparin fibrillization; Potency, µM (top dose mostly 57.7 µM), for the others: at the top dose activity change, negative = decrease; 0.93% of 280,000 active; further: potency means the concentration at half of the fitted maximal effect; on the % scale 0 is the no-effect control and ±100 the full control effect; nearly all actives have a fitted effect of over 55% in size
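Human tau K18 P301L (15 uM unlabeled, 0.24 uM Alexa 594-labeled) in 100 mM sodium acetate pH 7 with 20 uM heparin, 6 hr at 37 C. ThT 30 uM added, 1 hr ambient; Alexa 594 FP and total fluorescence read at 555/632 nm.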
Starred values were filed as active, the others as inactive; [ ] = dose if it differs, or a comment. Unless noted, the call rests on the fitted dose curve; in most records, active means well fitted curve in the direction sought with a large enough effect; inconclusive means small, poorly fitted or top-dose-only effect, or another doubt; inactive means no such curve, though single readings can be large; an effect the other way counts as inactive or inconclusive.

Screening Cc1cc(Nc2sc(C(=O)c3ccc(F)cc3)c(N)c2C(=O)Nc2ccc(F)cc2)ccc1Cl returned Tau fibril ThT 20µM*, Tau FP inhib -12.0%, Lamin A splicing inconclusive and Tau fluor cs 10µM*[quencher].
`COc1ccccc1OCCn1cc(/C=N/NC(N)=S)c2ccccc21` gave CBFb RUNX1 block -20.5%, JMJD2E inh inconclusive, Tau fibril ThT inconclusive, Tau FP inhib inconclusive and Tau fluor cs inconclusive.
COc1cc(Nc2nc(SCc3ccccc3Cl)nc3ccccc23)cc(OC)c1 was read as Tau fibril ThT inconclusive, Tau FP inhib 11.2µM*, Lamin A splicing inconclusive and Tau fluor cs inconclusive.
`CC(C)C[C@H](NC(=O)[C@H](Cc1ccccc1)NC(=O)[C@H](Cc1ccccc1)NC(=O)[C@@H](N)CO)C(=O)N[C@@H](CCCN=C(N)N)C(=O)N[C@@H](CC(N)=O)C(=O)O` gave CBFb RUNX1 block 16.0%.
Screening O=C(Nc1ccc(F)cc1)Nc1ccc(N2CCOCC2)c2nonc12 returned CBFb RUNX1 block -12.3%, JMJD2E inh -5.4%, Tau fibril ThT 2.82µM*, Tau FP inhib 13.8%, Lamin A splicing 9.7%[46 µM] and Tau fluor cs -22.7%.
`CCSc1nn(CC(=O)Nc2cccc(Cl)c2)c(N)c1S(=O)(=O)c1ccc(OC)cc1` gave Tau fibril ThT 21.3%, Tau FP inhib inconclusive and Tau fluor cs inconclusive.
`COc1ccc(C(=O)O)c(O)c1OC` gave JMJD2E inh -14.0%, Tau fibril ThT -7.5%, Tau FP inhib inconclusive, Lamin A splicing 5.7% and Tau fluor cs -19.3%.
Screening CCOC(=O)C1=C(O)c2ccccc2C(=O)/C1=C\c1ccc(CC)cc1 returned CBFb RUNX1 block -13.1%, JMJD2E inh inconclusive, Tau fibril ThT 14.1µM*, Tau FP inhib 20µM*, Lamin A splicing inconclusive and Tau fluor cs inconclusive.
For CCOC(=O)c1c(C)[nH]c(C=Nc2ccccc2)c1O the results were CBFb RUNX1 block 4.7%, JMJD2E inh inconclusive, Tau fibril ThT inconclusive, Tau FP inhib -6.5%, Lamin A splicing 9.5% and Tau fluor cs -9.6%.
`C[n+]1cccc2cccc([O-])c21` gave CBFb RUNX1 block inconclusive, JMJD2E inh 15.8µM*, Tau fibril ThT 15.8µM*, Tau FP inhib inconclusive and Tau fluor cs -25.0%.
Screening CCCCCCCCCCCCCC/C(C(=O)O)=C(\C)C(=O)O returned CBFb RUNX1 block 28.9%.
For C=CCNc1nc(-c2ccc([N+](=O)[O-])cc2)cs1 the results were CBFb RUNX1 block -10.6%, JMJD2E inh 4.9%, Tau fibril ThT 7.08µM*, Tau FP inhib 18.9%, Lamin A splicing inconclusive and Tau fluor cs -19.9%.
Oc1ccc2oc3c(c2c1C=NCc1ccncc1)CCCC3 was read as CBFb RUNX1 block 2.0%, JMJD2E inh inconclusive, Tau fibril ThT 15.8µM*, Tau FP inhib inconclusive and Tau fluor cs inconclusive.
For CCCSc1nc2c(c(=O)[nH]1)C(c1ccc(F)cc1F)CC(=O)N2 (stereo unspecified) the results were Tau fibril ThT 1.7%, Tau FP inhib 1.8%, Lamin A splicing 10.0%[46 µM] and Tau fluor cs -1.8%.
Screening COC(=O)c1ccc2c(c1)C(C)(C)C(/C=C/c1ccc(O)cc1)=[N+]2C returned CBFb RUNX1 block 4.1%, JMJD2E inh 43.2%, Tau fibril ThT 12.6µM*, Tau FP inhib inconclusive, Lamin A splicing inconclusive and Tau fluor cs inconclusive.
For COc1ccc(C(=O)/C=C/c2cccs2)c(OC(=O)c2cccc([N+](=O)[O-])c2)c1 the results were CBFb RUNX1 block -2.1%, JMJD2E inh 10.0%, Tau fibril ThT 3.98µM*, Tau FP inhib 9.4%, Lamin A splicing inconclusive and Tau fluor cs inconclusive.
Screening Clc1cc(Cl)cc(C2=N[C@@H](Cc3ccccc3)CO2)c1 returned CBFb RUNX1 block 18.2%[89.1 µM], Tau fibril ThT -6.7%[81.4 µM], Tau FP inhib -5.0%[81.3 µM] and Tau fluor cs -7.6%[81.3 µM].
`CCOCCCNC(=O)C(c1ccc(Cl)cc1)N(Cc1ccc2c(c1)OCO2)C(=O)c1ccc(NC(C)=O)cc1` (stereo unspecified) gave Tau fibril ThT -13.6%, Tau FP inhib -1.4% and Tau fluor cs -21.6%.
For Cc1cccc(C)c1-n1c(C)cc(/C=N\Nc2ccc([N+](=O)[O-])cn2)c1C the results were CBFb RUNX1 block 20.8%, JMJD2E inh 2.2%, Tau fibril ThT 5.01µM*, Tau FP inhib inconclusive, Lamin A splicing 14.7% and Tau fluor cs inconclusive.
`Cc1nc(C)c(C(=O)N/N=C/c2cc(Br)ccc2O)s1` gave CBFb RUNX1 block 2.6%, JMJD2E inh 22.4µM*, Tau fibril ThT -17.1%, Tau FP inhib 10.3% and Tau fluor cs -24.4%.
CC1=C(/C=C/C(C)=C/C=C/C(C)=C/C(=O)O)C(C)(C)CCC1O (stereo unspecified) was read as CBFb RUNX1 block 13.7%, Tau fibril ThT inconclusive, Tau FP inhib -8.0% and Tau fluor cs -4.0%.
For CCN(CC)c1ccc(NC(=S)NC(=O)c2cccs2)cc1 the results were CBFb RUNX1 block inconclusive, JMJD2E inh -29.6%, Tau fibril ThT 6.31µM*, Tau FP inhib 18.5%, Lamin A splicing inconclusive and Tau fluor cs 12.6µM*[quencher].
For CCN(CC)CCCNC(=O)c1ccc2c(c1)NC(=O)C(CS(=O)(=O)Cc1ccc(F)cc1Cl)N2 (stereo unspecified) the results were Tau fibril ThT inconclusive, Tau FP inhib -2.8%, Lamin A splicing -17.2%[46 µM] and Tau fluor cs -14.2%.
Screening O=C(NN=C1CCN(Cc2ccccc2)CC1)c1ccccc1O returned CBFb RUNX1 block -18.5%, JMJD2E inh inconclusive, Tau fibril ThT inconclusive, Tau FP inhib -2.7% and Tau fluor cs -20.9%.
For O=c1[nH][nH]c(-c2ccccc2O)c1C(C[N+](=O)[O-])c1cccc(Cl)c1 (stereo unspecified) the results were CBFb RUNX1 block -4.3%, JMJD2E inh -0.6%, Tau fibril ThT 25.1µM*, Tau FP inhib -13.9%, Lamin A splicing inconclusive and Tau fluor cs inconclusive.

From PubChem BioAssay
